Here are results for nine compounds from PubChem BioAssay (NCI).

About 83,000 compounds went through this panel and 20% of them were active in at least one assay; those are over-represented in the sample as a whole.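 Activity criterion: percent growth below 10, measured after cells in 96-well plates were exposed to a single compound concentration for 48 hours.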 Unmarked numbers belong to inactive results. Calls of active or inactive are those of the source.

What all share (assay): NCI-60 one-dose screen, 48 h (100 = growth as untreated, 0 = no growth, -100 = all killed)
Experiment [1] concerns HCT-15 colon. Particulars: 10 µM unless noted.
Experiment [2] concerns HT29 colon. The note with it: 10 µM unless noted.
Experiment [3] relates to SNB-75 CNS. The note with it: 10 µM unless noted.
In experiment [4] the test system is U251 CNS. Particulars: 10 µM unless noted.
For experiment [5], the system named is PC-3 prostate. Particulars: 10 µM unless noted.
Experiment [6] deals with SK-MEL-5 melanoma. Particulars: 10 µM unless noted.
Experiment [7] deals with UACC-62 melanoma. Particulars: 10 µM unless noted.
Experiment [8] relates to LOX IMVI melanoma. Particulars: 10 µM unless noted.
In experiment [9] the test system is SK-MEL-28 melanoma. The note with it: 10 µM unless noted.
Experiment [10] concerns SN12C renal. The note with it: 10 µM unless noted.
The subject of experiment [11] is UO-31 renal. The note with it: 10 µM unless noted.
Experiment [12] has as its system ACHN renal. The note with it: 10 µM unless noted.
In experiment [13] the test system is CAKI-1 renal. The note with it: 10 µM unless noted.
Experiment [14] has as its system A498 renal. Particulars: 10 µM unless noted.
Experiment [15] concerns MOLT-4 leukemia. The note with it: 10 µM unless noted.
For experiment [16], the system named is SNB-19 CNS. Particulars: 10 µM unless noted.
The subject of experiment [17] is EKVX NSCLC. Particulars: 10 µM.
For experiment [18], the system named is TK-10 renal. Particulars: 10 µM unless noted.
For experiment [19], the system named is SK-MEL-2 melanoma. The note with it: 10 µM unless noted.
In experiment [20] the test system is CCRF-CEM leukemia. Particulars: 10 µM.

In the case of `C[n+]1c2ccccc2c(Nc2ccc(NS(=O)(=O)CCCCN=C(N)N)cc2)c2ccc(N)cc21`, the growth is 79.2% in experiment [1]; 34% in [2]; 37.7% in experiment [3]; 30% in experiment [4]; 48.3% in experiment [5]; 34.2% in experiment [6]. Further, the growth in [7] was 50%; in experiment [8] it was 33.5%; in experiment [9] it was 72.7%; in [10] it was 17.8%; in [11] it was 50.2%; in experiment [12], 24.1%. Besides, the growth in experiment [13] was 43.2%; in experiment [14], 50.8%; in [15], -13% (active).

For the compound `C=CCN(C)C`, the growth in experiment [1] is 113%; in [2], 113%; in experiment [16] it was 102%; in experiment [4], 102%; in [5], 105%; in experiment [6], 108%. Also, the growth in [7] was 101%; in [8] it was 99.8%; in experiment [9] it was 110%; in experiment [17] it was 92%; in experiment [10], 94.7%; in experiment [11] it was 93.3%. In addition, the growth in experiment [18] is 119%; in experiment [12] it was 105%; in experiment [13] it was 92.5%.

Turning to `CCN(CC)c1ccc2nc3ccc(N=Nc4ccc(O)cc4)cc3[n+](-c3ccccc3)c2c1`, the growth in experiment [1] is 65.6%; in [2], 28.9%; in experiment [16] it was 73.3%; in experiment [4] it was 44.1%; in experiment [5], 48.3%; in [6], 46.3%. Also, the growth is 59.3% in experiment [7]; 36.5% in experiment [8]; 52.2% in experiment [9]; 76.8% in [19]; 77.6% in [17]; 75.5% in experiment [10]. The growth in experiment [11] is 48.5%; in [18] it was 66.6%; in experiment [12], 60.2%; in experiment [13], 90.5%; in experiment [14], 75%; in experiment [20], 12.8%. Also, the growth in experiment [15] is 18.1%.

Consider `COC(=O)c1cc(O)c2cc3c(cc2c1-c1cc(OC)c(OC)c(OC)c1)OCO3`, for which the growth in experiment [1] is 23.6%; in [2], -9.35% (active); in experiment [16] it was 36.9%; in experiment [4], 42.3%; in [6], 3.09% (active); in [7] it was 44.2%. Moreover, the growth is 29.7% in experiment [8]; 51.5% in experiment [9]; 55.8% in experiment [17]; 34.1% in experiment [10]; 44.8% in experiment [11]; 43.2% in [18]. For the same compound, the growth was 36.8% in experiment [12]; 30.2% in experiment [13]; 45.6% in [14]; 8.87% (active) in [20]; 35.3% in experiment [15].

In the case of `Cc1ccc(C(=O)NN)cc1`, the growth was 102% in experiment [1]; 111% in experiment [2]; 94.5% in experiment [3]; 109% in experiment [5]; 108% in experiment [6]; 96.5% in experiment [8]. The growth is 109% in [9]; 97.1% in experiment [17]; 104% in experiment [11]; 110% in experiment [18]; 115% in experiment [12]; 99.5% in experiment [20]. The growth in experiment [15] is 93%.

With `COc1cc(OC)c(/C=C/c2ccc3ccccc3[n+]2C)c(OC)c1`, the growth in experiment [1] is 77.5%; in [2], 3.11% (active); in experiment [3], 11.2%; in [4], 13.3%; in experiment [5], 10.7%; in experiment [6] it was -74% (active). For the same compound, the growth in experiment [7] is 0.263% (active); in [8], -33.2% (active); in experiment [9], 9.89% (active); in experiment [19] it was -4.21% (active); in experiment [10], 12.3%; in [11], 65.9%. For the same compound, the growth in [12] is 25.6%; in [13], 68.4%; in experiment [14], 7.12% (active); in [15], -50.3% (active).

On to `O=C(Nc1ccc(-n2cc(-c3ccncc3)c(-c3ccc(Cl)c(O)c3)n2)cc1)c1ccc(Cl)c(Cl)c1`, for which the growth is 12.2% in experiment [1]; -34.7% (active) in experiment [2]; 77.1% in experiment [16]; 34.1% in experiment [4]; 17.2% in experiment [5]; -99.3% (active) in experiment [6]. Moreover, the growth is 11.3% in [7]; 29.1% in [8]; -7.55% (active) in [9]; 61.8% in experiment [17]; 65.7% in experiment [10]; 14.8% in experiment [11]. Besides, the growth is 33% in experiment [18]; 0.324% (active) in [13]; 83.8% in experiment [14]; 40.2% in experiment [20]; 22.3% in [15].

As to `C[C@H]1C[C@@H](n2cnc3c(N)nccc32)[C@H](O)[C@@H]1O`, the growth was 89.2% in [2]; 100% in [3]; 82% in experiment [16]; 69.2% in experiment [4]; 110% in experiment [5]; 96.7% in experiment [6]. Besides, the growth is 98.7% in experiment [7]; 79.8% in [8]; 88% in experiment [9]; 106% in [19]; 96.3% in experiment [17]; 92.3% in experiment [10]. Moreover, the growth is 167% in experiment [11]; 119% in experiment [18]; 101% in experiment [12]; 116% in experiment [13]; 120% in experiment [14]; 23.6% in [20].

As to `COc1ccc2c(c1)cn1c3ccc(O)cc3[nH]c(=O)c21`, the growth in experiment [1] is 2.24% (active); in experiment [2], -43.1% (active); in experiment [16] it was 21.7%; in experiment [4], 10.5%; in experiment [5], 11%; in [6] it was 13%. Moreover, the growth was 39% in [7]; 3.95% (active) in experiment [8]; 27.9% in experiment [9]; 47.9% in experiment [17]; 40.2% in experiment [10]; 23.3% in experiment [11]. Further, the growth in experiment [18] is 13%; in experiment [12] it was 14.8%; in experiment [13] it was 22.2%; in experiment [14], 40.7%; in experiment [20], 18.5%; in experiment [15], 19.2%.
